Data: paper PMC4336329 (PLoS ONE, 2015)
Out of some 310,000 compounds screened, about 14,000 (4.5%) showed an effect of 50% or more. The effect is printed as a negative number. The sample holds strong results, similar compounds and a random draw of the others, so the mix is not that of the screen.
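Note: peak tail current of the secondary pulse compared with the same well before compound.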

What follows are molecules tested against human ether-à-go-go-related gene (hERG) potassium channel (human, UniProt Q12809) (assay: primary screen, population patch clamp on CHO cells stably expressing hERG; higher = less effect of the substance).
Sequence of human ether-à-go-go-related gene (hERG) potassium channel (Q12809 whole entry, looked up): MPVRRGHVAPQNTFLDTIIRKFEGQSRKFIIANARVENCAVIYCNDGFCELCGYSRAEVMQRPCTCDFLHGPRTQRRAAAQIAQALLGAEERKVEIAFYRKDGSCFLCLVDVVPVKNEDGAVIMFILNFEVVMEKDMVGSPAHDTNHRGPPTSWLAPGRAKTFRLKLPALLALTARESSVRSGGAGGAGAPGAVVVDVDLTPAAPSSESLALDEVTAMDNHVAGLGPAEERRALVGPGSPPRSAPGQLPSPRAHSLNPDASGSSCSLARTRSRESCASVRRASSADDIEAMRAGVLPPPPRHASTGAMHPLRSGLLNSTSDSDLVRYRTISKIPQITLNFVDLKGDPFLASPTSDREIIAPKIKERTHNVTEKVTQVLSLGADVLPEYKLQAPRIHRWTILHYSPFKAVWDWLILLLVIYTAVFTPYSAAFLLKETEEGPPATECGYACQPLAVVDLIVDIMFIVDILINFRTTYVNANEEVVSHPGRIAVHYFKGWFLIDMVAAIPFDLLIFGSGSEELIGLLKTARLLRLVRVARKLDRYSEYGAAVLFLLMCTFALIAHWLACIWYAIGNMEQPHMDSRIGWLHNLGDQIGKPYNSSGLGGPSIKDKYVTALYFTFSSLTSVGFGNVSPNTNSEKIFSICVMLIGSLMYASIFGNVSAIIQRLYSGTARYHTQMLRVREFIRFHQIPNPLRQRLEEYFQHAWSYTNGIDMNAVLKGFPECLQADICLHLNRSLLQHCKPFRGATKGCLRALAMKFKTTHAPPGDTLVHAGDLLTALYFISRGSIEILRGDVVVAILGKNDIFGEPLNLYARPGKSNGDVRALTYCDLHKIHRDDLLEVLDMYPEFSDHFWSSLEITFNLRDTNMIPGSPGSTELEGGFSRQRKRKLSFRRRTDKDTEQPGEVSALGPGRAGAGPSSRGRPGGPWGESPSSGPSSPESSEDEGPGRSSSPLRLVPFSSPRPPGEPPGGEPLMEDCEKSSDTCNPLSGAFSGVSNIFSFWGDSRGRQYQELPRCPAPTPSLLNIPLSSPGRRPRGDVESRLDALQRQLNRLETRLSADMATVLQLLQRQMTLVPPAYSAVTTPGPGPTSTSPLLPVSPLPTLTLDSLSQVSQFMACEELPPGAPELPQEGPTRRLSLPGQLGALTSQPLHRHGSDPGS
With CCCCCc1ccc(S(=O)(=O)Nc2cc(C)ccn2)cc1 the “hERG current change (%, negative = inhibition) at 10uM” value was 8.41%.
In the case of O=C(NCCN1CCN(Cc2ccccc2Cl)CC1)Nc1ccccc1, the “hERG current change (%, negative = inhibition) at 10uM” value is reported as -47.5%.
With O=C(CSc1cn(CCNC(=O)c2ccccc2)c2ccccc12)NCC1CCCO1 (stereo not drawn) the “hERG current change (%, negative = inhibition) at 10uM” value was -10.9%.
In the case of O=C(Cc1ccc(S(=O)(=O)N2CCOCC2)s1)OCc1ccc(Cl)cc1, the “hERG current change (%, negative = inhibition) at 10uM” value is reported as -20.1%.
For COc1cccc(C=O)c1OCCN1C(=O)c2ccccc2C1=O, the “hERG current change (%, negative = inhibition) at 10uM” value was 4%.
For COc1ccc(C2C(C#N)=C(N)OC3=C2C(=O)CC(C)(C)C3)cc1 (stereo not drawn), the “hERG current change (%, negative = inhibition) at 10uM” value was 12.8%.
In the case of Cc1cc(C)c(S(=O)(=O)N2CCN(C(=O)C3CCCO3)CC2)c(C)c1 (stereo not drawn), the “hERG current change (%, negative = inhibition) at 10uM” value is reported as -17.1%.
In the case of O=C(N/N=C/c1cccc(Br)c1)c1ccc(N2CCCC2=O)cc1, the “hERG current change (%, negative = inhibition) at 10uM” value is reported as -57.6%.
For CN1CCN(Cc2cc(Cl)c3cccnc3c2OC(=O)c2cccs2)CC1, the “hERG current change (%, negative = inhibition) at 10uM” value was -53.3%.
With Cc1c(NC(=O)C2CCN(S(=O)(=O)c3ccccc3)CC2)c(=O)n(-c2ccccc2)n1C the “hERG current change (%, negative = inhibition) at 10uM” value was 4.47%.
COC(=O)c1ccc(CN2CCC(Oc3cccc(C(=O)N4CCOCC4)c3)CC2)cc1 was tested, and the “hERG current change (%, negative = inhibition) at 10uM” value was -22.7%.
In the case of O=C(Oc1c(-c2ccccc2)c(=O)n2c3c(cccc13)CC2)c1ccccc1, the “hERG current change (%, negative = inhibition) at 10uM” value is reported as -9.09%.
In the case of Cc1c(C)n(C)c2ccc(C(=O)N3CCN(c4ccccc4)CC3)cc12, the “hERG current change (%, negative = inhibition) at 10uM” value is reported as -5.05%.
In the case of OCCC1CN(Cc2cnc(-c3ccccc3)s2)CCN1CCc1ccccc1 (stereo not drawn), the “hERG current change (%, negative = inhibition) at 10uM” value is reported as -71.2%.
In the case of Cc1ccc(CNC(=O)C2CC=CCC2C(=O)O)cc1 (stereo not drawn), the “hERG current change (%, negative = inhibition) at 10uM” value is reported as 16.3%.
For CCCCN(C)C(=O)c1cc2cc3cc(OC)ccc3nc2o1, the “hERG current change (%, negative = inhibition) at 10uM” value was -30.8%.
COc1cccc(CN2CCN(Cc3cccc4nonc34)CC2CCO)c1 (stereo not drawn) was tested, and the “hERG current change (%, negative = inhibition) at 10uM” value was -66.3%.
N#Cc1cc(Cl)c(NCC2CCCO2)cc1C#N (stereo not drawn) was tested, and the “hERG current change (%, negative = inhibition) at 10uM” value was 7.45%.
With N#CCOC(=O)C1CSC2(c3ccc(Br)cc3)CCC(=O)N12 (stereo not drawn) the “hERG current change (%, negative = inhibition) at 10uM” value was 8.43%.
For CCN1CCN(Cc2ccc(NC(=O)c3ccc(C)c(NC(=O)N4CCNC4=O)c3)cc2C(F)(F)F)CC1, the “hERG current change (%, negative = inhibition) at 10uM” value was 1.09%.
For CCCN(CCC)Cc1c(C(=O)OCC)nnn1-c1nonc1N, the “hERG current change (%, negative = inhibition) at 10uM” value was -12.7%.
For COc1ccc(C(=O)c2coc3ccc(O)c(CN(C)C)c23)cc1, the “hERG current change (%, negative = inhibition) at 10uM” value was -57.9%.
For COCCNc1c2c(nc3ccccc13)CCC2.Cl, the “hERG current change (%, negative = inhibition) at 10uM” value was -58.5%.
Cc1cccc(OCC(=O)NCC(=O)N/N=C/c2ccc(N(C)C)cc2)c1 was tested, and the “hERG current change (%, negative = inhibition) at 10uM” value was 0.0886%.
With COc1ccccc1NC(=O)CSc1ccc2nnc(-c3ccccn3)n2n1 the “hERG current change (%, negative = inhibition) at 10uM” value was 0.136%.
COc1ccc(CNC(=O)CN2CCN(c3ccc(F)cc3)CC2)cc1 was tested, and the “hERG current change (%, negative = inhibition) at 10uM” value was -39.1%.
With COc1ccc(NC(=O)CN2CCN(CC(=O)Nc3ccccc3F)CC2)c(OC)c1 the “hERG current change (%, negative = inhibition) at 10uM” value was -63.5%.
For COc1ccc(-c2cc3ccccc3n2CC(O)Cn2nc(C)cc2C)cc1 (stereo not drawn), the “hERG current change (%, negative = inhibition) at 10uM” value was 4.62%.
COc1ccccc1C(=O)NCCC(=O)NCC(c1ccco1)N1CCCC1 (stereo not drawn) was tested, and the “hERG current change (%, negative = inhibition) at 10uM” value was 13.7%.
In the case of CC(C)Oc1ccc(S(=O)(=O)N2CCOCC2)cc1NC(=O)CN1C(=O)NC2(CCCC2)C1=O, the “hERG current change (%, negative = inhibition) at 10uM” value is reported as -17.8%.
CC(NC(=O)c1cc(F)c(F)cc1Cl)c1ccncc1 (stereo not drawn) was tested, and the “hERG current change (%, negative = inhibition) at 10uM” value was 1.1%.
For CC1CCCCN1CCCn1c(=S)[nH]c2ccccc2c1=O (stereo not drawn), the “hERG current change (%, negative = inhibition) at 10uM” value was -46.4%.
In the case of CN(CCNC(=O)c1ccc(CS(=O)(=O)c2ccc(Br)cc2)o1)CCc1ccccc1, the “hERG current change (%, negative = inhibition) at 10uM” value is reported as -77.5%.
With CC1CCCC(NC(=O)CCn2c(=O)oc3ccccc32)C1C (stereo not drawn) the “hERG current change (%, negative = inhibition) at 10uM” value was -18.4%.
For CCOC(=O)c1ccc2c(c1)n(CC)c(/C=C/Nc1ccccc1)[n+]2CC.[I-], the “hERG current change (%, negative = inhibition) at 10uM” value was -80%.
In the case of CCOC(=O)c1c(N)n(Cc2ccco2)c2nc3ccccc3nc12, the “hERG current change (%, negative = inhibition) at 10uM” value is reported as -61.9%.
c1csc(CNc2ncnc3nc[nH]c23)c1 was tested, and the “hERG current change (%, negative = inhibition) at 10uM” value was -2.79%.
With CCN(CC(=O)Nc1ccccc1C(F)(F)F)C(=O)CCOc1ccc(C)cc1 the “hERG current change (%, negative = inhibition) at 10uM” value was -13.1%.
For CCOc1ccc(/C=C/c2[nH]c(=O)[nH]c(=O)c2[N+](=O)[O-])cc1, the “hERG current change (%, negative = inhibition) at 10uM” value was 8.01%.
In the case of NS(=O)(=O)c1cccc(NC(=O)Cc2ccc(Cl)c(Cl)c2)c1, the “hERG current change (%, negative = inhibition) at 10uM” value is reported as 6.09%.
In the case of COc1ccc(NC(=O)N2CCN(c3cccc(C(F)(F)F)c3)CC2)cc1, the “hERG current change (%, negative = inhibition) at 10uM” value is reported as -1.89%.
With O=C(CN1CCN(CC(=O)Nc2ccc(OCc3ccccc3)cc2)CC1)Nc1ccc(F)cc1 the “hERG current change (%, negative = inhibition) at 10uM” value was -72.5%.
For Cc1ccc(NC(=O)C(=O)NCC2CCN(C(=O)c3cccc([N+](=O)[O-])c3)CC2)cc1, the “hERG current change (%, negative = inhibition) at 10uM” value was -16.5%.
CCOC(=O)C(CC)Sc1ncnc2nc[nH]c12 (stereo not drawn) was tested, and the “hERG current change (%, negative = inhibition) at 10uM” value was -12.4%.
For CCC/C(=N\NC(=O)c1ccc(CSc2nncn2C)cc1)c1ccccc1, the “hERG current change (%, negative = inhibition) at 10uM” value was -8.28%.
With COc1ccc2c(c1)C=C(C(=O)OCc1cccnc1)CO2 the “hERG current change (%, negative = inhibition) at 10uM” value was 3.63%.
In the case of COc1ccc(N2CCN(C(=O)COC(=O)Cc3cccc(OC)c3)CC2)cc1, the “hERG current change (%, negative = inhibition) at 10uM” value is reported as -20%.
O=C(CN1CCCC1)Nc1ccc(OCc2ccccc2)cc1 was tested, and the “hERG current change (%, negative = inhibition) at 10uM” value was -54.1%.
Cc1ccc2c(c1)NCCO2 was tested, and the “hERG current change (%, negative = inhibition) at 10uM” value was 4.46%.
In the case of Cc1cc(S(=O)(=O)NCC(C)C)ccc1OCC(=O)NCc1ccccn1, the “hERG current change (%, negative = inhibition) at 10uM” value is reported as -22.8%.
In the case of Cc1ccccc1NC1=CC(=O)CC(C)(C)C1, the “hERG current change (%, negative = inhibition) at 10uM” value is reported as -0.789%.
For COc1cccc(N(CC(=O)NCc2ccco2)C(=O)CCC(=O)Nc2nccs2)c1, the “hERG current change (%, negative = inhibition) at 10uM” value was 1.6%.
In the case of CCOC(=O)C1CCCN(C(=O)CCn2nnnc2CN2CCOCC2)C1 (stereo not drawn), the “hERG current change (%, negative = inhibition) at 10uM” value is reported as 18.4%.
In the case of CC(C)CNC(=O)CSc1ccc(Cl)cc1, the “hERG current change (%, negative = inhibition) at 10uM” value is reported as -3.84%.
Cc1ccc(NC(=O)COC(=O)c2cccc(OC(F)F)c2)cc1S(=O)(=O)N1CCCCC1 was tested, and the “hERG current change (%, negative = inhibition) at 10uM” value was -21.1%.
For CC(=O)N1N=C(c2ccccc2)CC1c1ccc2c(c1)OCO2 (stereo not drawn), the “hERG current change (%, negative = inhibition) at 10uM” value was 1.98%.
With CC(C)(C)c1ccc(OCC(=O)O)cc1 the “hERG current change (%, negative = inhibition) at 10uM” value was 17.9%.
